# From PubChem BioAssay
# IL-1B inflam inh: inflammasome signaling inhibition, IL-1 beta readout; activity change, % at 57.5 µM; actives 4.7% (n = 360,000); THP-1 LPS/ATP IL-1B secretion, AlphaLISA, 16 h; active compounds read low; AID 743279; in the data active = activity change below about -50%; inconclusive = mostly about -30% to -49%
#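 Secreted IL-1B measured by AlphaLISA bead assay after 16 h compound exposure of THP-1 cells; compounds (final up to 57.5 uM) added 1 h before LPS (250 ng/mL) and ATP (1.25 mM) stimulation; lower signal means less secretion.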
# HT1080 IDH1KD tx: HT-1080 IDH1 knockdown cell toxicity (counter line) | HT-1080 IDH1 knockdown viability, ATP luminescence, 48 h | actives 2% (n = 360,000) | Potency, µM (titrated, usually from 46.1 µM), most hits filed as cytotoxic
#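 Cytotoxicity counter-line: IDH1KD HT-1080, 48 h, CellTiter-Glo. Curves classed by r2, magnitude and activity.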
# DT40 TDP1 no CPT: qHTS for Inhibitors of human tyrosyl-DNA phosphodiesterase 1 (TDP1): qHTS in cells in absence of CPT | DT40 Tdp1-/- hTDP1 cells, no CPT, ATP luminescence, 48 h | actives 15% (n = 420,000) | Potency, µM (series often up to 46.2 µM), hits mostly inhibitors; also: nearly all actives have a fitted effect of over 55% in size
#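 A cellular qHTS used chicken DT40 cells lacking endogenous Tdp1 but carrying stably transfected human TDP1. Compounds were applied without camptothecin, and cell growth kinetics were judged by ATP-dependent luminescence after ≥48 hr.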
# TDP1 cell CPT: DT40-hTDP1 cell growth loss with CPT; chicken DT40 Tdp1-/-;hTDP1 cells + 20 nM CPT, ATP luminescence, 48 h; actives 12% (n = 420,000); Potency, µM (doses to about 46.2 µM), hits mostly inhibitors; also: nearly all actives have a fitted effect of over 55% in size
#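 Chicken DT40 Tdp1-/- cells stably complemented with human TDP1 were seeded at 400 cells/well in medium containing 20 nM camptothecin, exposed to pin-transferred compounds, and grown at 37 °C for at least 48 hr. Viability was read as ATP luminescence.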
# HT1080-NT tox: kills 2HG-producing HT-1080-NT fibrosarcoma cells; HT-1080-NT fibrosarcoma viability, CellTiter-Glo ATP luminescence, 48 h; Potency, µM (titrated, usually from 46.1 µM), actives largely listed as cytotoxic; actives 1.6% (n = 360,000); AID 686970;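 also: NT is the 2HG producing partner of a matched IDH1 knockdown line; nearly all actives have a fitted effect of over 55% in size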
#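 Luminescent CellTiter-Glo readout after 48 hours of compound exposure at 37 degrees C defined viability of HT-1080-NT cells. Activity was normalized to DMSO wells and cell-free media wells; concentration-response curves were fitted and assigned curve classes.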
# Hits are given with their value; . = inactive; ? = inconclusive; / = not tested or not shown; ! = not active in a repeat; [ ] = another dose, or the depositor's remark. In the library only some 19% were active in any assay of this set; here they are far more common. Unless noted, calls follow the shape of the dose curve; as a rule, active = well fitted curve in the direction sought with a large enough effect; inconclusive = small, poorly fitted or top-dose-only effect, or another doubt; inactive = no such curve, though single readings can be large; an effect the other way counts as inactive or inconclusive.
SMILES,IL-1B inflam inh,HT1080 IDH1KD tx,DT40 TDP1 no CPT,TDP1 cell CPT,HT1080-NT tox
O=NN1CCCC1c1cccnc1 (centres undefined),/,/,.,.,/
CC(C)NC(C)Cc1ccc(I)cc1 (centres undefined),.,.,?,.,.
Cc1cccc(-n2c(O)c(/C=C3/C(c4ccccc4)=Nc4ccccc43)c(=O)[nH]c2=O)c1,.,5.8µM,2.3µM,2.9µM,16µM
O=C1NC(=O)C(=Cc2ccc(-c3ccccc3[N+](=O)[O-])o2)C(=O)N1,/,.,13µM,7.3µM,?
C=CCNC(=S)N1Cc2cc(Br)ccc2-n2nncc2C1,.,.,.,.,.
CN1CCC[C@@H]1c1cccnc1,/,/,.,.,/
CCC1(CCCC(=O)c2ccc(F)cc2)C(=O)NC(=S)NC1=O,.,.,.,.,.
CNC(C)Cc1ccccc1OC (centres undefined),/,/,.,.,/
CC(Cc1ccccc1)NCCn1cnc2c1c(=O)n(C)c(=O)n2C (centres undefined),/,/,?,.,/
CCOC(=O)c1c(C)c(P(=S)(N2CCOCC2)N2CCOCC2)n(C)c1C,.,.,.,.,.
O=C(c1ccc(Cl)cc1)c1cn(Cc2ccccc2)c2cc3c(cc2c1=O)OCCO3,/,/,23µM,?,/
CC1(C)N([O])C(c2ccc(C(=O)O)cc2)=[N+]([O-])C1(C)C,/,/,.,.,/
N#CCCN(C(=O)COC(=O)c1ccc2c(c1)NC(=O)CS2)c1ccc2c(c1)OCCO2,.,.,?,.,.
CC(C)(C)NS(=O)(=O)c1cccc(S(=O)(=O)c2cccc(S(=O)(=O)NC(C)(C)C)c2)c1,.,?,?,23µM,?
CCOC(=O)c1ccccc1C(=O)OCC,.,/,.,.,/
Clc1ccc(CCC(Cn2ccnc2)Sc2c(Cl)cccc2Cl)cc1 (centres undefined),.,?,26µM,?,?
Cc1cc(-c2ccccc2)cc(C)[n+]1Cc1ccccc1,.,.,1.64µM,1.46µM,.
CCCCCn1c(=O)c(C(=O)Nc2cccc(C)c2)c(O)c2ccccc21,.,.,4.61µM,.,.
O=C(Cc1ccc(S(=O)(=O)N2CCCC2)s1)N1CCN(c2ccc(F)cc2)CC1,.,.,?,?,.
O=C(C(=O)N1CCOCC1)c1cn(Cc2ccccc2)c2ccccc12,.,.,.,.,.
NCCCCC(NC(CCc1ccccc1)C(=O)O)C(=O)N1CCCC1C(=O)O (centres undefined),/,/,.,.,/
CCOC(=O)c1c(C)n(Cc2ccccc2)c2ccc(OCC(O)CN3C(=O)CNC3=O)cc12 (centres undefined),.,.,15µM,?,.
CCN(CC(=O)Nc1ccc(C#N)c(Cl)c1)CC(=O)NC1CCS(=O)(=O)C1 (centres undefined),.,.,.,?,.
CC(C1=C(CCN(C)C)Cc2ccccc21)c1ccccn1 (centres undefined),?,.,.,.,.
COC(=O)C1=C(c2c(C)noc2C)C[C@@H]2CC[C@H]1N2C(=O)N1CCc2cc(OC)c(OC)cc2C1,.,.,?,?,.
SMILES,IL-1B inflam inh,HT1080 IDH1KD tx,DT40 TDP1 no CPT,TDP1 cell CPT,HT1080-NT tox
CCCCn1nnnc1C(CCc1ccccc1)N1CCC2(CC1)C(=O)NCN2c1ccccc1 (centres undefined),.,?,?,?,?
CC(C)c1ccccc1NC1=NCCCS1,.,.,.,.,.
CC/C(=C\C=C\[C@@H]1C=C[C@@H]2CCC[C@H]2[C@@H]1C(=O)c1ccc[nH]1)[C@@H]1O[C@@H]([C@@H](C)C(=O)O)CC[C@@H]1C,.,8.2µM,5.8µM,7.3µM,10µM
O=c1[nH]c(=O)n(-c2cccc3ccccc23)c(O)c1/C=N/N1CCCCC1c1cccnc1 (centres undefined),.,.,.,.,.
CCc1cccc(CC)c1N(COC)C(=O)CCl,.,/,?,21µM!,/
O=C1NCN(c2ccccc2)C12CCN(C(c1cccs1)c1nnnn1-c1ccc3c(c1)OCCO3)CC2 (centres undefined),.,?,16µM,18µM,?
CCOc1ccc(NC(=O)c2c(C)nn(Cc3ccccc3)c2Cl)cc1,.,.,.,.,.
O=C1NC(=O)C(=Cc2ccc(-c3cc(Cl)ccc3[N+](=O)[O-])o2)C(=O)N1,.,.,?,16µM,.
Cc1ccc(-n2c(O)c(/C=C3/C(c4ccccc4)=Nc4ccccc43)c(=O)[nH]c2=O)cc1,-58,?,7.3µM,5.8µM,7.3µM
Cc1ccc2oc(-c3ccc(Cl)cc3)c(O)c(=O)c2c1,/,/,16µM,21µM,/
COCc1cc(C)c(C#N)c(=S)[nH]1,.,.,0.82µM,1.2µM,.
COC1C(O)C(C)O[C@@H](OC2CC[C@@]3(C)C4CC[C@]5(C)C(C6=CC(=O)OC6)CC[C@@]5(O)C4CC[C@@H]3C2)C1O (some centres undefined),/,/,0.65µM,1µM,/
COC(=O)C1=C(N)Oc2cc(C)oc(=O)c2C12C(=O)Nc1ccccc12 (centres undefined),.,.,16.4µM,?,.
CC(C)CC(N(C)C)C1(c2ccc(Cl)cc2)CCC1 (centres undefined),.,.,?,?,?
CCCCCc1nc2ccccc2c(=O)n1-c1ccccc1[N+](=O)[O-],.,.,16.4µM,?,.
COc1cc(C)c(-c2nc(CN3C[C@@H]4C[C@@H](C3)c3cccc(=O)n3C4)c(C)o2)cc1C,-115,.,?,?,.
CCCCn1c(NS(=O)(=O)c2ccccc2)c(C(=O)OCC)c2nc3ccccc3nc21,.,.,20.6µM,?,?
Cc1cc(C)c(-c2csc(NC(=O)COC(=O)c3ccc4c(c3)OCO4)n2)c(C)c1,.,.,26µM,?,.
Cn1nccc1C(=O)N1CCC2(CC1)OCCO2,.,.,.,.,.
COc1cccc(NC(=O)CSC2=Nc3ccccc3C3=NC(CCC(=O)NCCc4ccccc4)C(=O)N23)c1 (centres undefined),/,/,20.6µM,20.6µM,/
Cc1cc(-c2nnn(CCCOC(C)(C)C)c2C)ccc1-c1cn(CCCOC(C)(C)C)nn1,.,.,6.5µM,8.2µM,.
COc1cc(CC(C)N)cc(OC)c1OC (centres undefined),/,/,.,.,/
O=C1NCN(c2ccccc2)C12CCN(C(c1nnnn1-c1ccc3c(c1)OCCO3)C1CC1)CC2 (centres undefined),.,?,13µM,23µM,?
Cc1cccc(-n2c(/C=C/c3ccc([N+](=O)[O-])o3)nc3ccccc3c2=O)c1,-104,?,4.6µM,3.3µM,.
CC(=O)c1ccc(N2CCN(S(=O)(=O)c3cc(-c4onc(C)c4C)ccc3C)CC2)cc1,/,/,9.2µM,8.2µM,/
c1cc(C2N3CCCN2CC3)ccn1 (centres undefined),.,.,.,.,.
